In PubChem BioAssay:

Target: NADPH oxidase 5 (Homo sapiens) (UniProt Q96PH1)
Test: NOX5-dependent H2O2 signal modulators, primary screen, NOX inhibitor project, cell-based, HEK293-NOX5, Amplex Red fluorescence (AID 1161)
Conditions: HEK293-NOX5, ionomycin, 45 min, higher = more signal

Sequence of NADPH oxidase 5 (Homo sapiens) (Q96PH1 whole entry, looked up): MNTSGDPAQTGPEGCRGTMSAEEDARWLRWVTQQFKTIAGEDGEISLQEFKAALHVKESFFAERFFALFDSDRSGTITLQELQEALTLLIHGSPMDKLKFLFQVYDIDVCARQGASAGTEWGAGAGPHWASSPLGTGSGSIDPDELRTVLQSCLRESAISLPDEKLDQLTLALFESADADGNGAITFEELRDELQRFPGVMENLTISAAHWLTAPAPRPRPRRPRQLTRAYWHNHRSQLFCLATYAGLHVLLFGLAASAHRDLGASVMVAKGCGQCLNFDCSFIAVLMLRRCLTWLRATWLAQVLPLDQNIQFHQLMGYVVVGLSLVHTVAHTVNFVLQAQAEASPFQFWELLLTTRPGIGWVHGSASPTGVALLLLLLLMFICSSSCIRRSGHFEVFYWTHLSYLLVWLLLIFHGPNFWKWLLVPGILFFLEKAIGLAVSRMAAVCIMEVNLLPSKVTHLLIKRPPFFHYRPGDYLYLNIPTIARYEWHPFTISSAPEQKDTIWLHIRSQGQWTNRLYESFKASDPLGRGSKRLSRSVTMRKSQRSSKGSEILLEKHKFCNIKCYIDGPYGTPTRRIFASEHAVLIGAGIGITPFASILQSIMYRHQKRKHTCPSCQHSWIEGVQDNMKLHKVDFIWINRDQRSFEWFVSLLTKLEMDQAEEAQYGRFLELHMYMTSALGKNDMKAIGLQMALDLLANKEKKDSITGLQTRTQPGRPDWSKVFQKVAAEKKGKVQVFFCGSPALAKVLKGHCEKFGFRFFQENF

Row | SMILES | z-score
1 | O=C1C2C=CC(C(O)C(c3ccccc3)c3ccccc3)N(Nc3ccccc3)C2C(=O)N1c1ccccc1 (stereo not drawn) | -2.54
2 | CC(C)CNC(=O)[C@@]1(C)c2ccccc2C(=O)N(Cc2cc(F)cc(C(F)(F)F)c2)[C@H]1c1ccc(CO)cc1 | -0.364
3 | Cc1c(NC(=O)/C(C#N)=C/c2ccc(Cl)cc2)c(=O)n(-c2ccccc2)n1C | 1.22
4 | CN1C(=O)[C@]2(CCS(=O)(=O)c3ccccc3)N=C(c3ccc(OCCCO)cc3)O[C@@H]2c2ccccc21 | -1.12
5 | COc1cccc(C[C@H]2C[C@@H](CO[Si](C(C)C)(C(C)C)C(C)C)N3C(=O)[C@@]4(C(C)=O)O[C@@]23[C@@H]2C(=O)N(C)C(=O)[C@@H]24)c1 | 0.181
6 | CC(=O)n1cc(C(O)C2C=CC3C(=O)N(c4ccccc4)C(=O)C3N2Nc2ccccc2F)c2ccccc21 (stereo not drawn) | -0.614
7 | CC=CC(O)C1C=CC2C(=O)N(C)C(=O)C2N1NC(=O)OC(C)(C)C (stereo not drawn) | -1.22

Tested on: not listed separately
Test: A549 cell viability effects, profiling panel, calcein-AM fluorescence, 48 h, basal (AID 1162); note: test concentration not given here
Conditions: higher = more signal

Row | SMILES | z-score
8 | CCCCC(=C=CC[C@@H](O)c1cccc(OCCO)c1)CCO | 1.58
9 | C=CCOC(=O)[C@@H]1[C@H]2C(=O)O[C@H](c3ccccc3)[C@H](c3ccccc3)N2[C@H](c2ccc(OCCOC(=O)[C@H]3C[C@H]4C(=O)NCC(=O)N4[C@H]3c3ccc(O)cc3)cc2)[C@@]12C(=O)Nc1ccc(I)cc12 | -0.441
10 | CN1C=C(C(=O)OCCS(C)(=O)=O)C(C(=O)OCCS(C)(=O)=O)=CC(CCCO)=CC1c1ccc(CN2CCCC2)cc1 (stereo not drawn) | 1.46
11 | COCCOC(=O)N1C(=O)[C@@]2(c3cc(C#CC4(O)CCCCCC4)ccc31)[C@H](C(=O)N1CCc3cc(OC)c(OC)cc3C1)[C@H]1C(=O)O[C@H](c3ccccc3)[C@H](c3ccccc3)N1[C@@H]2c1ccc(O)cc1 | -0.635
12 | O=C1O[C@@H](c2ccccc2)[C@@H](c2ccccc2)N2[C@@H](c3ccc(OCCO)cc3)[C@]3(C(=O)Nc4ccc(C#CCCO)cc43)[C@@H](C(=O)Nc3nc4ccccc4s3)[C@H]12 | 0.0652
13 | COCCCNC(=O)[C@@H]1c2ccccc2C(=O)N(C2CCCCC2)[C@H]1c1ccc(CO)cc1 | 1.83
14 | C=CC[C@]1(C(=O)NCc2ccccc2)COC(c2ccc(OCCCO)cc2)=N1 | -0.555
15 | CN(C)CCCNC(=O)[C@@]1(Cc2ccccc2I)c2ccccc2C(=O)N(Cc2ccccc2)[C@H]1c1ccc(CO)cc1 | -2.02
16 | COc1cccc(OC)c1C(=O)O[C@H]1[C@@H]2OC(=O)[C@H](Cc3cccc(Br)c3)C/C=C/C[C@@H](Cc3cccc(Br)c3)C(=O)O[C@H]2[C@@H](OC)O[C@@H]1CO | -0.144
17 | [N-]=[N+]=NCc1ccccc1C[C@]1(C(=O)NCc2ccccc2)N=C(c2ccc(OCCCO)cc2)O[C@H]1c1ccccc1CN=[N+]=[N-] | -1.42
18 | COCCOC(=O)N1C(=O)[C@@]2(c3cc(C#Cc4ccc(OC)cc4)ccc31)[C@H](c1ccc(OCCO)cc1)N1[C@H](c3ccccc3)[C@H](c3ccccc3)OC(=O)[C@H]1[C@@H]2C(=O)N1CCCCCCC1 | 0.571
19 | Cc1ccc(S[C@]2(C(=O)NC3CC3)CC(=O)N(Cc3cc(C(F)(F)F)cc(C(F)(F)F)c3)[C@@H]2c2ccc(CO)cc2I)cc1 | -0.155
20 | CC1(C)OC[C@@]23C=C(Br)[C@@H](C[C@H]12)[C@@]1(CO1)C3=O | 0.0066
21 | CCOC(=O)C1=CC[C@@H](c2ccccc2)N(S(=O)(=O)c2ccc(C)cc2)[C@H]1C#N | -0.97
22 | COc1ccccc1CN1C(=O)c2ccccc2[C@](Cc2ccccc2I)(C(=O)NCCCN(C)C)[C@@H]1c1ccc(CO)cc1 | -4.38
23 | CCCC=C(CCC)[C@@H](NC(=O)c1ccco1)c1ccc(C(=O)OC)cc1 | -4.29
24 | CC(C)(C)OC(=O)CC[C@]1(C(N)=O)N=C(c2ccc(OCCCO)cc2)O[C@H]1c1ccccc1CN=[N+]=[N-] | 0.249
25 | COc1ccc(NN2C(C(O)c3cc(C(F)(F)F)cc(C(F)(F)F)c3)C=CC3C(=O)N(C4CCCCC4)C(=O)C32)cc1 (stereo not drawn) | -0.557
26 | COc1ccc(CCNC(=O)[C@@]2(C)c3ccccc3C(=O)N(Cc3cc(C(F)(F)F)cc(C(F)(F)F)c3)[C@H]2c2ccc(CO)cc2)cc1 | 0.0571
27 | CC(C)C(=C=CC[C@@H](O)c1ccc(OCCO)cc1)CCO | -0.45
28 | C=CCC(OC(C)=O)[C@@H]1[C@@H](N(Cc2cc3ccccc3o2)C(=O)c2ccc(-c3ccccc3)cc2)c2cc(OCCCO)ccc2N1C(=O)c1ccc2ccccc2n1 (stereo partly drawn) | 0.704
